# In PubChem BioAssay (Tox21):
# Inconclusive results are not listed. Calls of active or inactive are those of the source. The call rests on the fitted dose curve; in most records, active means well fitted activation curve with a large enough effect in the repeat runs; inconclusive means weak or mixed curves; inactive means no such curve, though single readings can be large or run the other way.
# Molecular target: Aryl hydrocarbon receptor (Homo sapiens) (UniProt P35869)
# Assay: qHTS assay to identify small molecule that activate the aryl hydrocarbon receptor (AhR) signaling pathway (AID 743085); further: nearly all actives have a fitted effect of over 15% in size;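 on activation: HG2L7.5c1 human HepG2 liver cells with stably integrated DRE-driven firefly reporter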
# Settings: HepG2 AhR-luc (HG2L7.5c1), luciferase, 24 h; series mostly up to 70.3 µM; activation: at the top concentration
# Description: U.S. Tox21 Program National Center for Advancing Translational Sciences [NCATS] NIH Chemical Genomics Center [NCGC] U.S. Environmental Protection Agency [EPA] National Institutes of Environmental Health Sciences [NIEHS] National Toxicology Program [NTP] U.S. Food and Drug Administration [FDA] Tox21 Assay overview: The Aryl hydrocarbon Receptor (AhR), a member of the family of basic helix-loop-helix transcription factors, is crucial to adaptive responses to environmental changes. AhR mediates cellular responses to environmental pollutants such as aromatic hydrocarbons through induction of phase I and II enzymes but also interacts with other nuclear receptor signaling pathways. A cell based HepG2-AhR-luc assay (HG2L7.5c1 cell line, developed by Dr. Michael S. Denison, University of California at Davis, was used to assess the activation of AhR. HepG2 (human hepatocellular carcinoma) cells were stably transfected with an Ah receptor-responsive firefly luciferase reporter gene plasmid containing 20 dioxin responsive elements and luciferase reporter gene. Increased luciferase activity can be used to identify the compounds that induce AhR activation.
# Tox21 Assay Protocol Summary: 4000 cells in 5 uL/well were dispensed into white wall/solid bottom 1536-well plates using a Multidrop Combi (Thermo Fisher Scientific Inc., Waltham, MA) dispenser. After the assay plates were incubated at 37C for 5 h, 23 nL of compound or DMSO vehicle was transferred to the assay plates by a pintool station (Kalypsys, San Diego, CA). The plates were incubated at 37C for 24 hr. After 1 ul/well of CellTiter-Fluor reagent (Promega, Madison, WI) was added into the assay plates using a Flying Reagent Dispenser (FRD) (Aurora Discovery, CA), the assay plates were incubated at 37C for 30 min. The fluorescence intensity in the plates was measured using a ViewLux plate reader (PerkinElmer, Shelton, CT), followed by the addition of 4 uL of ONE-Glo Luciferase Assay reagent (Promega) using an FRD (Aurora Discovery). After the assay plates were incubated at room temperature for 30 min, luminescence intensity was measured using a ViewLux plate reader (Perkin Elmer).
# On the % scale 0 is the no-effect control and ±100 the full control effect; potency means the concentration at half of the fitted maximal effect.
# Sequence of Aryl hydrocarbon receptor (Homo sapiens) (P35869 whole entry, looked up): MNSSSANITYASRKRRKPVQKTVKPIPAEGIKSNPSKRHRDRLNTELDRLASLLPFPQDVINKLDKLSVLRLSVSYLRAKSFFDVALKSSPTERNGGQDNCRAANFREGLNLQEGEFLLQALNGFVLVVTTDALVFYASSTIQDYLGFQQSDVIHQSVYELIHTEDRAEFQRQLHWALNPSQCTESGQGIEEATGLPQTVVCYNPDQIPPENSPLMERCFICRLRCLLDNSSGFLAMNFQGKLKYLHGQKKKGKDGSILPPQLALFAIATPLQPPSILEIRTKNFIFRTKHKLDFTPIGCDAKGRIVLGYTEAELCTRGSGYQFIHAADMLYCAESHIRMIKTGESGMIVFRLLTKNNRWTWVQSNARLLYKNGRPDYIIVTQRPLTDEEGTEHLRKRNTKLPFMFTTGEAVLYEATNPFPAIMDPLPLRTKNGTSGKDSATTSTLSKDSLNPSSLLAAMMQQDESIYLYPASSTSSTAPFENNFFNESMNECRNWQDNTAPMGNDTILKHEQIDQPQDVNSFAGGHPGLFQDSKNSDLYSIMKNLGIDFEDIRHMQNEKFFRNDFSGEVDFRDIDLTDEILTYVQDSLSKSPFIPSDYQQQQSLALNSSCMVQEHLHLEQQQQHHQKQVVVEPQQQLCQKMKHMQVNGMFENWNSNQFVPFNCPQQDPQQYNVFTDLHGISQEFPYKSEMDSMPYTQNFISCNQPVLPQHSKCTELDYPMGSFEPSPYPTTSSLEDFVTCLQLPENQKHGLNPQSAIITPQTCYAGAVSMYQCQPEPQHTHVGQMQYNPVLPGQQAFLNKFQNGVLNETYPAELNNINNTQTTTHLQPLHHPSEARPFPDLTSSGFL
SMILES,activation,Potency
O=S1OCCO1,-1.84% [at 95 µM] (inactive),–
COCC(O)CO (stereo not given),0.913% [at 95 µM] (inactive),–
CNC(=S)NC,1.18% (inactive),–
CCCCCC=CCC=CCCCCCCCC(=O)OCC,0.737% (inactive),–
O=C(N/N=C/c1ccc([N+](=O)[O-])o1)c1ccc(O)cc1,-13.6% [at 32.5 µM] (inactive),–
NC(=O)Cn1c(=O)cc(CCN2CCN(c3nccc4sccc34)CC2)c2ccc(F)cc21,-0.255% (inactive),–
CC(COc1ccc(C(C)(C)C)cc1)OS(=O)OCCCl (stereo not given),1.39% [at 95 µM] (inactive),–
CC(=O)CC(c1ccc([N+](=O)[O-])cc1)c1c(O)c2ccccc2oc1=O (stereo not given),-0.145% [at 32.5 µM] (inactive),–
Nc1nc(Cl)nc2c1ncn2[C@@H]1O[C@H](CO)[C@@H](O)[C@@H]1F,0.235% (inactive),–
Cc1ccc(S(=O)(=O)NC2CCCCC2)cc1,-0.694% (inactive),–
Cc1nc2ccccc2s1,0.387% [at 95 µM] (inactive),–
CNCCCC1c2ccccc2C=Cc2ccccc21,-1.58% [at 32.5 µM] (inactive),–
CCOC(=O)[C@@H](C)Oc1ccc(Oc2nc3ccc(Cl)cc3o2)cc1,3.8% (inactive),–
C=CC(=C)CCCC(C)(C)OC(C)=O,4.37% (inactive),–
N#C/C(=C1\SCC(c2ccccc2Cl)S1)n1ccnc1 (stereo not given),–,7.5 µM (active)
CC(C)CCCC(=O)O,0.649% (inactive),–
CC1(C)C2=CCCC(C)(C)[C@]23CC[C@H]1C3,-0.706% (inactive),–
C(=C\c1ccccc1)/CN1CCN(C(c2ccccc2)c2ccccc2)CC1,-0.0694% [at 32.5 µM] (inactive),–
CN1C(=O)CC(C)(c2ccccc2)C1=O (stereo not given),5.13% (inactive),–
CC(N)CN (stereo not given),0.501% [at 95 µM] (inactive),–

SMILES,activation,Potency
CC1(C)O[C@@H]2C[C@H]3[C@@H]4CCC5=CC(=O)C=C[C@]5(C)[C@H]4[C@@H](O)C[C@]3(C)[C@]2(C(=O)CO)O1,9.34% (inactive),–
CCCCC(=O)O[C@]1(C(=O)CO)CC[C@H]2[C@@H]3CCC4=CC(=O)CC[C@]4(C)[C@H]3[C@@H](O)C[C@@]21C,5.5% (inactive),–
Cc1cc(O)c2c(O)c3c(O)cccc3cc2c1,–,2.66 µM (active)
COC(=O)Nc1nc2ccc(C(=O)c3cccs3)cc2[nH]1,–,3.76 µM (active)
CC(=O)OCC(=O)[C@@]12OC(C)(C)O[C@@H]1C[C@H]1[C@@H]3C[C@H](F)C4=CC(=O)C=C[C@]4(C)[C@@]3(F)[C@@H](O)C[C@@]12C,0.372% [at 32.5 µM] (inactive),–
CN(C(=O)C(Cl)Cl)c1ccc(OC(=O)c2ccco2)cc1,1.46% (inactive),–
CCc1nn(CCCN2CCN(c3cccc(Cl)c3)CC2)c(=O)n1CCOc1ccccc1,-4.92% (inactive),–
COC(OC)(C(=O)c1ccccc1)c1ccccc1,-1.19% (inactive),–
CCCC1C(CC)=CC(CC)=CN1c1ccccc1 (stereo not given),3.16% (inactive),–
CC(=O)[C@H]1CC[C@H]2[C@@H]3C=CC4=CC(=O)CC[C@@]4(C)[C@@H]3CC[C@]12C,-0.289% [at 32.5 µM] (inactive),–
CCCCCCOC(=O)C(C)C,3.47% (inactive),–
CC(C)c1nnc2ccc(-c3ocnc3-c3cc(F)ccc3F)cn12,-0.154% (inactive),–
CO/N=C1\CN(c2nc3c(cc2F)c(=O)c(C(=O)O)cn3C2CC2)CC1CN (stereo not given),0.692% (inactive),–
CCCCCCCCCCCC[N+](C)(C)CCCS(=O)(=O)[O-],-1.43% [at 95 µM] (inactive),–
CCCCN(CCCC)CCCOC(=O)c1ccc(N)cc1,0.615% [at 32.5 µM] (inactive),–
O=C(c1ccc(O)cc1)c1ccc(Cl)cc1,6.49% [at 95 µM] (inactive),–
CC1=C(/C=C/C(C)=C\C=C\C(C)=C\C(=O)O)C(C)(C)CCC1,1.46% (inactive),–
O=C(Nc1ccccc1)Nc1ccccc1,–,30.8 µM (active)
O=C(O)c1cccnc1C(=O)O,-1.07% (inactive),–
CCCCOC(=O)CCS,-0.571% (inactive),–
